This is a sample that favours compounds with a hit; in the whole collection about 4.1% have one here.
MazF activator – increases E. coli MazEF RNase cleavage of RNA; FAM/BHQ RNA-DNA oligo cleavage fluorescence, 5 h; activation, % at 20 µM; 0.32% of 350,000 active; AID 504720; in the data active = activation above about 50%
Target sequence (P0AE70 whole entry, looked up): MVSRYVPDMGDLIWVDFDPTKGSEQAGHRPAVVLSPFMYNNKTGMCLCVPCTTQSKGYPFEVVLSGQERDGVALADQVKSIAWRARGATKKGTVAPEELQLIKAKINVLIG
VHR inh abs – inhibitors of human VHR1 phosphatase (DUSP3); P51452; recombinant VHR phosphatase, pNPP absorbance; inhibition, % at 13.3 µM; 0.52% of 290,000 active; AID 1654; in the data active = inhibition above about 50%
Target sequence (P51452 whole entry, looked up): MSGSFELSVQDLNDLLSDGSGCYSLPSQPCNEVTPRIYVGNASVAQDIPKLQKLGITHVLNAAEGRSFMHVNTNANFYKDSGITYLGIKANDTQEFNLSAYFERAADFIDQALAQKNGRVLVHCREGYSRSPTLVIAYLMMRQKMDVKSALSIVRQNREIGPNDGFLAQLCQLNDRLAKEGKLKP
Autofluor counter – compound fluorescence in toxin protease inhibitor counterscreen; compound autofluorescence counterscreen, microsphere flow cytometry; hits give high values; 3.1% of 360,000 active; fluorescence intensity (no concentration beside the values); AID 624483; in the data active = fluorescence intensity above about 16000; inconclusive = no clear call, values can overlap the other calls
Anthrax LF prot – anthrax lethal factor protease inhibition. AID 588501. inhibition, % at 10 µM. 0.12% of 360,000 active. multiplex microsphere protease cleavage assay, LF; in the data active = inhibition above about 30%; inconclusive = no clear call, values can overlap the other calls
BoNT-F LC inh – blocks Botulinum neurotoxin F light chain protease | Multiplex microsphere protease cleavage assay, flow cytometry | inhibition, % at 10 µM | 0.22% of 360,000 active | AID 588497; in the data active = inhibition above about 35%, passing the limit was not always enough; inconclusive = no clear call, values can overlap the other calls
BoNT A protease – BoNT A light chain protease inhibition | inhibition, % at 10 µM | multiplex microsphere protease substrate cleavage, flow cytometry | AID 588499 | 0.17% of 360,000 active; in the data active = inhibition above about 30%; inconclusive = no clear call, values can overlap the other calls
BoNT-A LC CP1 – BoNT/A light chain protease inhibition; multiplex microsphere protease assay, flow cytometry; shares compounds with BoNT-F LC inh; 3% of 720 active; inhibition, % at 10 µM; in the data active = inhibition above about 32%
BoNTF LC inh 1 – inhibitors of Botulinum neurotoxin F light chain protease | shares compounds with BoNT-F LC inh | multiplex microsphere protease cleavage assay, flow cytometry | inhibition, % at 10 µM | 720 tested, under 10 active
LF protease CP1 – Bacillus anthracis lethal factor protease inhibition | AID 602142 | inhibition, % at 10 µM | shares compounds with BoNT-F LC inh | multiplex microsphere protease cleavage assay, LF | 720 tested, under 10 active
BoNTA LC inh 2 – blocks botulinum neurotoxin A light chain protease | inhibition, % at 10 µM | shares compounds with BoNT A protease | AID 602325 | 10% of 150 active | multiplex microsphere protease cleavage assay, flow cytometry; in the data active = inhibition above about 24%
LF protease CP2 – Bacillus anthracis lethal factor protease inhibition. shares compounds with BoNT A protease. multiplex microsphere protease cleavage assay. inhibition, % at 10 µM. 7% of 150 active; in the data active = inhibition above about 25%
BoNT-F LC CP2 – blocks botulinum neurotoxin F light chain protease; inhibition, % at 10 µM; shares compounds with BoNT A protease; 7% of 150 active; AID 602336; multiplex microsphere protease cleavage assay, flow cytometry; in the data active = inhibition above about 25%
A number is an active result; - = inactive; ? = inconclusive; . = not tested or not shown; + = active, no number. Unless noted, the rule behind the calls is not given here.

SMILES | MazF activator | VHR inh abs | Autofluor counter | Anthrax LF prot | BoNT-F LC inh | BoNT A protease | BoNT-A LC CP1 | BoNTF LC inh 1 | LF protease CP1 | others
O=C(COc1ccc(Br)cc1Cl)NC(=S)N1CCc2ccccc21 | - | - | - | - | - | - | . | . | .
O=C(CSc1cccc2cccnc12)Nc1cc(C(=O)O)cc(C(=O)O)c1 | - | - | - | - | ? | - | . | . | .
CC(=O)c1ccc(Nc2nc(C(N)Cc3ccc(Cl)cc3)cs2)cc1 (stereo not drawn) | . | . | - | - | - | - | . | . | .
O=c1[nH]c2ccc(N=Cc3c(O)ccc4cc(Br)ccc34)cc2[nH]1 | 256.0 | - | - | - | - | - | . | . | .
C=CCN1CCN(C(=O)c2ccc(-c3ccccc3)cc2)CC1 | - | - | - | - | - | - | . | . | .
CC(=O)Nc1ccc(NC(=O)CSc2nnc(CC(C)O)n2-c2ccccc2)cc1 (stereo not drawn) | - | - | - | - | ? | - | . | . | .
N#CCSc1ccsc1C(=O)Nc1ccc(F)cc1 | - | - | 16375 | - | - | - | . | . | .
COc1ccc(C(=O)OCC(=O)c2c[nH]c3ccccc23)c(OC)c1 | - | . | - | - | - | - | . | . | . | BoNTA LC inh 2=-;LF protease CP2=-;BoNT-F LC CP2=-
O=C(CSc1nnc(NC(=O)c2ccc(F)cc2)s1)NC1CCCC1 | - | - | - | - | - | - | . | . | .
COc1cc(/C=C2/SC(=S)N(CC(=O)NNC(=O)c3ccc(F)cc3)C2=O)cc(OC)c1OC | - | . | - | - | - | - | . | . | .
COc1ccc(NC(=O)CSc2nc(N)c3cc4c(nc3n2)CC(C)(C)OC4)cc1 | - | - | - | - | 47 | - | - | - | -
O=C(OCC(=O)c1c[nH]c2ccccc12)c1cccc([N+](=O)[O-])c1 | - | . | - | 39 | - | 33 | . | . | . | BoNTA LC inh 2=-;LF protease CP2=-;BoNT-F LC CP2=-
COC(=O)CSc1nnc(-c2ccc(S(=O)(=O)NCc3cccs3)cc2)o1 | - | - | 21213 | - | - | - | . | . | .
O=C(COc1ccc2c3c(c(=O)oc2c1)CCCC3)NCc1ccncc1 | - | - | - | - | - | - | . | . | .
COc1ccc(-c2c(Sc3ccccc3)c3cc(-c4ccc5c(c4)OCO5)ccc3n2C)cc1 | . | . | - | - | - | - | . | . | .
O=C1COc2ccc(S(=O)(=O)N3CCC(C(=O)NCc4ccc(F)cc4)CC3)cc2N1 | - | - | - | - | - | - | . | . | .
N#Cc1ccc(S(=O)(=O)NC2CCCCNC2=O)cc1 (stereo not drawn) | - | - | - | - | 42 | - | - | - | -
Oc1ccc(Br)cc1C=Nc1ccc2c3c(cccc13)CC2 | - | - | - | - | - | 33 | - | - | -
CCCCCOc1ccc(C(=O)NC(C(=O)O)C(C)C)cc1 (stereo not drawn) | - | - | - | - | 39 | ? | - | - | -
COC(=O)CCSc1cc([N+](=O)[O-])cc2c1c(C1OCCO1)nn2-c1ccccc1 | - | - | - | - | - | 33 | - | - | -
Cc1ccc2cc(C(c3nnnn3C(C)(C)C)N3CCCCCC3)c(=O)[nH]c2c1 (stereo not drawn) | - | - | - | - | - | - | - | - | -
CCCCCn1nnnc1-c1nc2cc(C)c(C)cc2[nH]c1=O | . | . | - | - | - | - | . | . | .
O=C(Nc1ccc(S(=O)(=O)Nc2ccccn2)cc1)c1cccc(Cl)c1 | - | - | - | - | 36 | - | - | - | -
COc1cccc(NC(=O)[C@H](NC(=O)[C@@H]2Cc3ccccc3CN2)c2ccccc2)c1 | - | - | - | - | - | - | . | . | .
COc1cccc(C(=O)OCC(=O)c2c[nH]c3ccccc23)c1OC | - | . | - | - | - | - | . | . | . | BoNTA LC inh 2=-;LF protease CP2=-;BoNT-F LC CP2=-
SMILES | MazF activator | VHR inh abs | Autofluor counter | Anthrax LF prot | BoNT-F LC inh | BoNT A protease | BoNT-A LC CP1 | BoNTF LC inh 1 | LF protease CP1 | others
O=C(OCC(=O)c1c[nH]c2ccccc12)c1ccc(OC(F)F)cc1 | - | . | - | - | - | - | . | . | . | BoNTA LC inh 2=-;LF protease CP2=-;BoNT-F LC CP2=-
Cc1nc(SCC(=O)Nc2cc(C(N)=O)cc(C(N)=O)c2)c2c(C)c(C)sc2n1 | - | - | - | - | - | - | . | . | .
CCc1nc(SCC(=O)NCCc2ccccc2)n[nH]1 | - | - | - | - | 35 | - | - | - | -
CC(=O)Nc1ccc(NC(=O)CSc2nnc(N)n2-c2ccccc2)cc1 | - | . | - | - | 39 | - | - | - | -
CCCCc1ccc(C(=O)NC(C(=O)O)C(C)C)cc1 (stereo not drawn) | - | - | - | - | 40 | 31 | - | - | -
O=C(NCCC1CCCC1)c1cccs1 | - | - | - | 31 | ? | ? | - | - | -
CCCc1cc(Nc2cccc(OCC)c2)n2ncnc2n1 | - | - | - | - | - | - | . | . | .
O=C(NCC(c1ccco1)N1CCCC1)c1ccc(S(=O)(=O)Nc2ccc(F)cc2)cc1 (stereo not drawn) | - | . | - | - | - | - | . | . | .
O=C(Nc1ccccc1)C1CCN(c2nccs2)CC1 | - | - | ? | 40 | ? | 40 | - | - | -
Cc1cc2cc(CNC(=O)Nc3ccccc3)ccc2[nH]1 | - | - | - | - | - | 55 | - | - | -
O=C(Nc1ccccc1C(=O)O)c1cc(S(=O)(=O)Nc2cccc(F)c2)ccc1Cl | - | - | - | - | ? | - | - | - | -
CCC(C)(C)n1nnnc1C(c1cc2cc(C)ccc2[nH]c1=O)N1CCCC1 (stereo not drawn) | - | - | 21937 | - | - | ? | - | - | -
COc1ccc2cc(C(c3nnnn3CCc3ccccc3)N3CCC(O)CC3)c(=O)[nH]c2c1 (stereo not drawn) | - | - | 38811 | - | + | 30 | - | - | -
COc1ccc(OCCNc2cc(N3CCCCC3)ccc2[N+](=O)[O-])cc1 | - | - | - | - | - | - | . | . | .
COc1ccc(Nc2cc(C(=O)NCCCN3CCOCC3)c3ccccc3n2)cc1 | - | - | - | - | - | - | . | . | .
O=C(N/N=C/C=C/c1ccccc1[N+](=O)[O-])c1cccnc1 | - | - | - | - | - | - | . | . | .
C[C@H](NC(=O)c1ncn(C)c1C(=O)N[C@@H](C)c1ccccc1)c1ccccc1 | - | . | - | - | - | - | . | . | .
CC(=O)NC(c1cccc(F)c1)c1nc(-c2ccccc2)cs1 (stereo not drawn) | . | . | - | - | - | - | . | . | .
O=P(Nc1ccccc1Cl)(c1ccccc1)c1nc2c(s1)CCCC2 (stereo not drawn) | - | - | 17289 | - | - | - | . | . | .
C=CCN1C(=O)/C(=C/N(C)C)S/C1=N\S(=O)(=O)c1cccs1 | - | . | - | - | - | - | . | . | .
CCOC(=O)COc1nc2c(c(-c3ccco3)c1C#N)CCc1ccccc1-2 | - | - | - | ? | - | - | . | . | .

High-throughput results: PubChem BioAssay, several laboratories
